Reference: PubChem BioAssay (NCI)
About 83,000 compounds went through this panel and 20% of them were active in at least one assay; those are over-represented in the sample as a whole.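 Interpretation: 100, growth as untreated; towards 0, rising growth inhibition; 0, no net growth; 0 to -100, cell death. Compounds scoring below 10 were considered active.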 Values without a mark were called inactive. Calls of active or inactive are those of the source.

How the values were obtained:
Experiment in all cases: NCI-60 one-dose screen, 48 h (100 = growth as untreated, 0 = no growth, -100 = all killed)
Conditions in all cases: 10 µM unless noted
[1] = tested on: DU-145 prostate
[2] = tested on: K-562 leukemia
[3] = tested on: MALME-3M melanoma
[4] = tested on: MDA-MB-231 breast
[5] = tested on: RXF 393 renal
[6] = tested on: SF-268 CNS
[7] = tested on: SF-295 CNS
[8] = tested on: SF-539 CNS
[9] = tested on: UACC-257 melanoma
[10] = tested on: M14 melanoma
[11] = tested on: HCT-15 colon
[12] = tested on: HT29 colon
[13] = tested on: SNB-75 CNS
[14] = tested on: U251 CNS
[15] = tested on: SK-MEL-5 melanoma
[16] = tested on: UACC-62 melanoma
[17] = tested on: LOX IMVI melanoma
[18] = tested on: PC-3 prostate
[19] = tested on: SK-MEL-28 melanoma
[20] = tested on: SNB-19 CNS

SMILES | growth [1] | growth [2] | growth [3] | growth [4] | growth [5] | growth [6] | growth [7] | growth [8] | growth [9] | growth [10] | growth [11] | growth [12] | growth [13] | growth [14] | growth [15] | growth [16] | growth [17] | growth [18] | growth [19] | growth [20]
Cc1ccc2c(c1)C(=O)/C(=C/c1ccc(OCC(=O)c3ccccc3)cc1)O2 | 107% | 106% | 114% | 84% | 89% | 101% | 78.8% | 92.9% | 90.1% | 95.8% | 75.3% | 101% | 109% | 99.1% | 86.9% | 63.8% | 102% | – | – | –
COc1nc2c(cc1S(=O)(=O)c1ccccc1)CCc1c-2cnn1-c1ccc(Cl)cc1 | 110% | 97.2% | 96.8% | 95.3% | 96.2% | 104% | 88.3% | 100% | 106% | 97.5% | 93.8% | 89.3% | 92.3% | 92.1% | 94.8% | 88.7% | 96.2% | – | – | –
CNC(=O)c1cc(Oc2ccc3nc(NC(=O)Nc4ccc(CN5CCOCC5)c(C(F)(F)F)c4)sc3c2)ccn1 | 31.5% | 5.93% (active) | 8.17% (active) | 28.8% | 44.6% | 34.9% | 11% | 16.5% | 18% | 23.2% | 24.5% | 45.3% | 59.4% | 22.2% | -55.4% (active) | 0.564% (active) | – | 8.35% (active) | 25.1% | –
CCCCOc1ccc(NC(=O)n2nc(NC(C)=O)c3cc(NC(C)=O)ccc32)cc1 | 94.6% | 33.7% | 93.3% | 105% | 95.6% | 127% | 84% | 95% | 112% | 95.2% | 88.9% | 85.5% | 114% | 96.2% | 101% | – | 98.5% | 76.6% | 126% | –
CCN(CC)CC(C)Nc1ccc([N+](=O)[O-])c2sc3ccccc3c(=O)c12 (stereo not given) | 27.6% | -14.2% (active) | -6.6% (active) | 51.5% | 32.4% | 27.3% | 25% | 29.5% | -10.4% (active) | 44.9% | 23.6% | 12% | 36.3% | 28.4% | 5.5% (active) | – | 14.7% | 14.6% | – | –
O=C(O)c1ccc2c(c1Sc1ccccc1)C(=O)c1ccccc1C2=O | 107% | 112% | 83.4% | 90.1% | 98.6% | 101% | 91.3% | 84.5% | 96.3% | 107% | 109% | 96% | 78.1% | 103% | 93.6% | – | 89.5% | 88.3% | 139% | –
O=C(Nc1ccc(CN2CCOCC2)cc1)c1[nH]ncc1Nc1ncnc2sccc12 | 5.47% (active) | 4.04% (active) | 8.16% (active) | 15.8% | -43% (active) | 1.23% (active) | 17.8% | -34.1% (active) | 19.9% | 14.4% | 5.47% (active) | 9.37% (active) | -24.7% (active) | 13.8% | -16.5% (active) | 10.1% | -14.4% (active) | 11% | 7.07% (active) | –
CC[C@H](CO)Nc1nc(NCc2ccccc2)n2ncc(C(C)C)c2n1 | 7.53% (active) | 2.92% (active) | -17% (active) | 8.97% (active) | -13.9% (active) | 5.86% (active) | 0.519% (active) | -46% (active) | 24.2% | 8.94% (active) | 2.45% (active) | 3.07% (active) | -73.4% (active) | 5.23% (active) | -17.6% (active) | -41.8% (active) | – | – | -16.9% (active) | –
CC(=O)OC1Oc2cc(C)c(C)cc2-c2oc(=O)c(-c3cc4ccc(N(C)C)cc4oc3=O)cc21 (stereo not given) | 85.8% | 11.4% | 68.1% | 75.8% | 45.9% | 84.8% | 54.9% | 81.4% | 73.4% | 86.7% | 100% | 100% | 69% | 115% | 49.8% | – | 101% | 61.9% | 115% | –
CCN(CC)Cc1cc(Nc2c3ccc(Cl)cc3nc3c(C)cccc23)ccc1O | 2.09% (active) | -31% (active) | -87% (active) | -48.6% (active) | -74.3% (active) | -79.8% (active) | -43.6% (active) | -96.5% (active) | -85.2% (active) | -88.5% (active) | -45.8% (active) | -41.8% (active) | -99.4% (active) | -62.4% (active) | -96.5% (active) | -79.3% (active) | – | -48.9% (active) | -65.5% (active) | –
O=C1C2CC=CCC2C(=O)N1CNc1ccc(Cl)cc1 (stereo not given) | 106% | 84.6% | 87.6% | 92.8% | 92% | 96.9% | 106% | 86.5% | 101% | 94.2% | 89.6% | 96.3% | 78.2% | 94.1% | 95% | – | 77% | 76.9% | – | –
CCN(CC)CC(O)c1cc(-c2ccc(Cl)cc2)nc2c(C)c(Cl)ccc12 (stereo not given) | -71.1% (active) | -75.3% (active) | -64% (active) | -82.2% (active) | -86.4% (active) | -29.5% (active) | -76.8% (active) | -98.6% (active) | -80.8% (active) | -98.5% (active) | -86.9% (active) | -100% (active) | -39.7% (active) | -93.5% (active) | -96.6% (active) | -92.3% (active) | – | -68.4% (active) | -85.5% (active) | –
COC1=CC(=O)C(OC)=C(OC)C1=O | 106% | 63.9% | 92.1% | 86% | 111% | 94.3% | 99.3% | 90.7% | 107% | 93.2% | 102% | 107% | 90.1% | 100% | 97.5% | 87.5% | – | 98.1% | 98.6% | –
Cn1c2c(Cl)c(Cl)ccc2c2ccn3c(=O)c4ccccc4nc3c21 | 120% | 109% | 102% | 99.5% | 117% | 105% | 102% | 95.7% | 97% | 101% | 102% | 105% | 91.6% | 100% | 95.2% | 90.6% | – | 101% | 117% | –
CN1CCN(Cc2ccc(NC(=O)c3[nH]ncc3Nc3ncnc4c3CCC4)cc2)CC1 | 5.56% (active) | 6.23% (active) | 4.81% (active) | -11.8% (active) | -49.7% (active) | 4.07% (active) | 31.2% | -37.8% (active) | 37.7% | 21.7% | 13.7% | 9.71% (active) | -22.6% (active) | 15.4% | 9.53% (active) | 9.97% (active) | – | 9.21% (active) | 5.62% (active) | –
Fc1ccc(Cc2ccc(F)cc2)cc1 | 113% | 96.7% | 106% | 107% | 118% | 101% | 113% | 102% | 108% | 106% | 116% | 111% | – | 98.5% | 101% | 101% | 97.9% | 102% | 105% | 102%
CC[C@@H](C)OC(=O)c1nn(C(C)=O)c2ccccc12 | 107% | 112% | 109% | 98.8% | 99.4% | 104% | 93.1% | 105% | 101% | 102% | 89.9% | 107% | – | 99.4% | 94.1% | 99.2% | 95.6% | 103% | – | 100%
C=C1C(=O)O[C@H]2[C@H]1CC/C(Cn1cc(Cc3c[nH]c4ccccc34)nn1)=C\CC[C@@]1(C)O[C@@H]21 | 20% | -12.9% (active) | -40.6% (active) | 1.06% (active) | -33.3% (active) | 35.1% | 79.3% | -55.4% (active) | 43.8% | 10.2% | -25.9% (active) | 3.04% (active) | – | 37.6% | 24.9% | 38% | -76.2% (active) | 38.7% | 20% | 65.4%
CCOC(=O)c1cnc2ccc(OC)cc2c1Nc1cccc(S(=O)(=O)NC)c1 | 102% | 92.8% | 105% | 100% | -4.54% (active) | 86.2% | 54.7% | 50.1% | 112% | 115% | 82.3% | 112% | – | 71.6% | 100% | 103% | 99.1% | 95.3% | 85.9% | 89%
Cc1ccc2cnc(N)c(C#Cc3cncc(C(=O)Nc4ccc(CN5CCN(C)CC5)c(C(F)(F)F)c4)c3)c2c1 | -95.8% (active) | -50.5% (active) | -83.4% (active) | -94.8% (active) | -93% (active) | -69% (active) | -87.2% (active) | -99.2% (active) | -64.7% (active) | -62.2% (active) | -91.9% (active) | -69.9% (active) | – | -89.5% (active) | -95.6% (active) | -85.5% (active) | -92.4% (active) | -71% (active) | -90.8% (active) | -99.1% (active)
